# Experimental data as given in PubChem BioAssay (NCATS).
# Records with an inconclusive call do not appear. A number with no mark means an inactive call. Activity calls are given as the source filed them. The call rests on the fitted dose curve; in most records, active means well fitted curve in the direction sought with a large enough effect; inconclusive means small, poorly fitted or top-dose-only effect, or another doubt; inactive means no such curve, though single readings can be large; an effect the other way counts as inactive or inconclusive.
# Tested on: Zika virus NS2B-NS3 protease (unlinked)
# Test: Optimization of GU AMC qHTS for Zika virus inhibitors: Unlinked NS2B-NS3 protease assay (AID 1347151);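 further: 0% = no-inhibitor control and -100% = no-enzyme control; nearly all actives have a fitted effect of over 80% in size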
# Settings: recombinant ZIKV NS2B-NS3 protease, fluorogenic AMC substrate; series mostly up to 52.5 µM; activity change, negative = inhibition: at the top concentration
# Procedure, shortened: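 In this qHTS, compounds acted on 25 nM unlinked Zika NS2B–NS3 in pH 8.0 Tris/Tween buffer. Cleavage of an AMC peptide ran 15 min at room temperature, to about 20% conversion.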
SMILES,"activity change, negative = inhibition",Potency
CC1=C(/C=C/C(C)=C/C=C/C(C)=C/C(=O)O)C(C)(C)CCC1,-19.7%,
CN(C)CCCN1c2ccccc2CCc2ccccc21,1.7%,
CC(=O)c1ccc2c(c1)N(CCCN(C)C)c1ccccc1S2,3.99%,
CC(CN1c2ccccc2Sc2ccccc21)N(C)C (stereo not given),-13.9%,
CN1CCC[C@@H]1Cc1c[nH]c2ccc(CCS(=O)(=O)c3ccccc3)cc12,10.9%,
CNC(=O)Oc1ccc2c(c1)[C@]1(C)CCN(C)[C@@H]1N2C,-13.5%,
COCCOC(=O)C1=C(C)NC(C)=C(C(=O)OC/C=C/c2ccccc2)C1c1cccc([N+](=O)[O-])c1 (stereo not given),0.334%,
Nc1cc(=O)[nH]c(N)n1,1.68%,
CSc1ccc2c(c1)C(N1CCN(C)CC1)Cc1ccccc1S2 (stereo not given),6.25%,
CC(C)NC[C@H](O)c1ccc(O)c(O)c1,,inactive

# Tested on: Zika virus NS2B-NS3 protease
# Test: Primary screen GU AMC qHTS for Zika virus inhibitors (AID 1347154); further: nearly all actives have a fitted effect of over 70% in size; further: potency means the concentration at half of the fitted maximal effect;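 on activity change, negative = inhibition: 0% = no-inhibitor control and -100% = no-enzyme control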
# Settings: Zika NS2B-NS3 unlinked protease, AMC fluorogenic substrate; series mostly up to 54.1 µM; activity change, negative = inhibition: at the top concentration
# Procedure, shortened: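 Unlinked Zika NS2B hydrophilic domain/NS3 protease domain noncovalent complex (25 nM final) in 10 mM Tris-HCl pH 8.0, 0.01% Tween 20, with AMC peptide substrate. Fluorescence (ex 340, em 450 nm) change over 15 min, room temperature; percent inhibition fitted to 4-parameter Hill equation.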
SMILES,"activity change, negative = inhibition",Potency
CC(=O)OCC(=O)[C@@]1(O)CC[C@H]2[C@@H]3CCC4=CC(=O)CC[C@]4(C)[C@H]3C(=O)C[C@@]21C,4.11%,
CC[C@H]1CN2CCc3cc(OC)c(OC)cc3[C@@H]2C[C@@H]1C[C@H]1NCCc2cc(OC)c(OC)cc21,3.16%,
Nc1ncnc2c1ncn2[C@@H]1O[C@H](CO)[C@@H](O)[C@H]1O,-11.3%,
N[C@H](C(=O)O)c1ccc(O)cc1,-4.27% [at 25.8 µM],
CC[N+](CC)(CC)CCOc1ccc(/C=C/c2ccccc2)cc1,,inactive
C[C@]12C[C@H](O)[C@H]3[C@@H](CCC4=CC(=O)CC[C@@]43C)[C@@H]1CC[C@@H]2C(=O)CO,-5.9%,
CCN(CC)C(C)CN1c2ccccc2Sc2ccccc21 (stereo not given),-0.297%,
O=C1NS(=O)(=O)c2ccccc21,-1.96%,
C#CCN(C)Cc1ccccc1,-2.32%,
CN(C)CCCN1c2ccccc2Sc2ccc(Cl)cc21,-1.42%,
CC1=C(CC(=O)O)c2cc(F)ccc2/C1=C\c1ccc(S(C)=O)cc1 (stereo not given),,inactive
CCN(CC)CCNC(=O)c1c(C)[nH]c(/C=C2\C(=O)Nc3ccc(F)cc32)c1C,6.62%,
O=C(O)[C@H](O)c1ccccc1,-19.8%,
CC1=C(/C=C/C(C)=C/C=C/C(C)=C/C(=O)O)C(C)(C)CCC1,1.8%,
CN(C)CCCN1c2ccccc2CCc2ccccc21,-0.821%,
CC(=O)c1ccc2c(c1)N(CCCN(C)C)c1ccccc1S2,,inactive
Cc1cc(C(C#N)c2ccc(Cl)cc2)c(Cl)cc1NC(=O)c1cc(I)cc(I)c1O (stereo not given),,3.98 µM (active)
C=Cc1c(C)c2cc3[nH]c(cc4nc(cc5nc(cc1[nH]2)C(C)=C5CCC(=O)O)C(CCC(=O)O)=C4C)c(C)c3C=C,2.68%,
CNC(=O)Oc1ccc2c(c1)[C@]1(C)CCN(C)[C@@H]1N2C,9.3%,
COCCOC(=O)C1=C(C)NC(C)=C(C(=O)OC/C=C/c2ccccc2)C1c1cccc([N+](=O)[O-])c1 (stereo not given),,inactive
CSc1ccc2c(c1)C(N1CCN(C)CC1)Cc1ccccc1S2 (stereo not given),-2.39%,
CC(C)NC[C@H](O)c1ccc(O)c(O)c1,2.22%,

# Tested on: Zika virus NS2B-NS3 protease (unlinked complex)
# Test: Primary screen GU Rhodamine qHTS for Zika virus inhibitors: Unlinked NS2B-NS3 protease assay (AID 1347159); further: nearly all actives have a fitted effect of over 60% in size; further: potency means the concentration at half of the fitted maximal effect; on activity change, negative = inhibition: on the % scale 0 is the no-effect control and ±100 the full control effect
# Settings: Recombinant ZIKV NS2B-NS3 protease, Rhodamine110 substrate fluorescence; series mostly up to 107 µM; activity change, negative = inhibition: at the top concentration
# Procedure, shortened: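 Noncovalent NS2B hydrophilic domain–NS3 protease domain complex (25 nM) preincubated 15 min at room temperature with compounds (up to 114 microM) in 10 mM Tris-HCl pH 8.0, 0.01% Tween 20; 1.5 microM Rhodamine110 substrate added, fluorescence change over 15 min fitted to Hill equation.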
SMILES,"activity change, negative = inhibition",Potency
CC(C(O)c1ccc(O)cc1)N1CCC(Cc2ccccc2)CC1 (stereo not given),-22.6% [at 57.1 µM],
CCN(CC)CCCC(C)Nc1c2ccc(Cl)cc2nc2ccc(OC)cc12 (stereo not given),-17.6% [at 57.1 µM],
CC(C)(O)c1ccccc1CC[C@@H](SCC1(CC(=O)O)CC1)c1cccc(/C=C/c2ccc3ccc(Cl)cc3n2)c1,,3.16 µM (active)
Cc1cc(N)c2ccccc2[n+]1CCCCCCCCCC[n+]1c(C)cc(N)c2ccccc21,-15.4%,
Cc1cc(C(C#N)c2ccc(Cl)cc2)c(Cl)cc1NC(=O)c1cc(I)cc(I)c1O (stereo not given),,1.78 µM (active)
CN1CCC[C@@H]1Cc1c[nH]c2ccc(CCS(=O)(=O)c3ccccc3)cc12,9.26%,
CNC(=O)Oc1ccc2c(c1)[C@]1(C)CCN(C)[C@@H]1N2C,14.8%,

# Tested on: Zika virus NS2B-NS3 protease (linked construct)
# Test: Primary screen NINDS Rhodamine qHTS for Zika virus inhibitors (AID 1347160); further: nearly all actives have a fitted effect of over 55% in size; further: potency means the concentration at half of the fitted maximal effect; on activity change, negative = inhibition: on the % scale 0 is the no-effect control and ±100 the full control effect
# Settings: purified NS2B-NS3 protease, Rhodamine110 substrate fluorescence; series mostly up to 57.1 µM; activity change, negative = inhibition: at the top concentration; outcome: at the top concentration
# Procedure, shortened: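 Purified linked NS2B-NS3 protease (NS2B hydrophilic domain joined to NS3 protease by flexible linker), 25 nM in 10 mM Tris-HCl pH 8.0, 0.01% Tween 20. Compounds titrated, 15 min preincubation at room temperature; 1.5 microM Rhodamine110 substrate, FITC fluorescence change over 15 min.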
SMILES,"activity change, negative = inhibition",outcome,Potency
CC(C(O)c1ccc(O)cc1)N1CCC(Cc2ccccc2)CC1 (stereo not given),83% [at 33.1 µM],,
CCN(CC)CCCC(C)Nc1c2ccc(Cl)cc2nc2ccc(OC)cc12 (stereo not given),11.7% [at 33.1 µM],,
Cc1cc(N)c2ccccc2[n+]1CCCCCCCCCC[n+]1c(C)cc(N)c2ccccc21,,inactive,
Cc1cc(C(C#N)c2ccc(Cl)cc2)c(Cl)cc1NC(=O)c1cc(I)cc(I)c1O (stereo not given),,,3.16 µM (active)
CN1CCC[C@@H]1Cc1c[nH]c2ccc(CCS(=O)(=O)c3ccccc3)cc12,19.6%,,
CNC(=O)Oc1ccc2c(c1)[C@]1(C)CCN(C)[C@@H]1N2C,,inactive,

# Molecular target: Lysine-specific demethylase 5B (Homo sapiens) (UniProt Q9UGL1)
# Sequence (Q9UGL1 whole entry, looked up): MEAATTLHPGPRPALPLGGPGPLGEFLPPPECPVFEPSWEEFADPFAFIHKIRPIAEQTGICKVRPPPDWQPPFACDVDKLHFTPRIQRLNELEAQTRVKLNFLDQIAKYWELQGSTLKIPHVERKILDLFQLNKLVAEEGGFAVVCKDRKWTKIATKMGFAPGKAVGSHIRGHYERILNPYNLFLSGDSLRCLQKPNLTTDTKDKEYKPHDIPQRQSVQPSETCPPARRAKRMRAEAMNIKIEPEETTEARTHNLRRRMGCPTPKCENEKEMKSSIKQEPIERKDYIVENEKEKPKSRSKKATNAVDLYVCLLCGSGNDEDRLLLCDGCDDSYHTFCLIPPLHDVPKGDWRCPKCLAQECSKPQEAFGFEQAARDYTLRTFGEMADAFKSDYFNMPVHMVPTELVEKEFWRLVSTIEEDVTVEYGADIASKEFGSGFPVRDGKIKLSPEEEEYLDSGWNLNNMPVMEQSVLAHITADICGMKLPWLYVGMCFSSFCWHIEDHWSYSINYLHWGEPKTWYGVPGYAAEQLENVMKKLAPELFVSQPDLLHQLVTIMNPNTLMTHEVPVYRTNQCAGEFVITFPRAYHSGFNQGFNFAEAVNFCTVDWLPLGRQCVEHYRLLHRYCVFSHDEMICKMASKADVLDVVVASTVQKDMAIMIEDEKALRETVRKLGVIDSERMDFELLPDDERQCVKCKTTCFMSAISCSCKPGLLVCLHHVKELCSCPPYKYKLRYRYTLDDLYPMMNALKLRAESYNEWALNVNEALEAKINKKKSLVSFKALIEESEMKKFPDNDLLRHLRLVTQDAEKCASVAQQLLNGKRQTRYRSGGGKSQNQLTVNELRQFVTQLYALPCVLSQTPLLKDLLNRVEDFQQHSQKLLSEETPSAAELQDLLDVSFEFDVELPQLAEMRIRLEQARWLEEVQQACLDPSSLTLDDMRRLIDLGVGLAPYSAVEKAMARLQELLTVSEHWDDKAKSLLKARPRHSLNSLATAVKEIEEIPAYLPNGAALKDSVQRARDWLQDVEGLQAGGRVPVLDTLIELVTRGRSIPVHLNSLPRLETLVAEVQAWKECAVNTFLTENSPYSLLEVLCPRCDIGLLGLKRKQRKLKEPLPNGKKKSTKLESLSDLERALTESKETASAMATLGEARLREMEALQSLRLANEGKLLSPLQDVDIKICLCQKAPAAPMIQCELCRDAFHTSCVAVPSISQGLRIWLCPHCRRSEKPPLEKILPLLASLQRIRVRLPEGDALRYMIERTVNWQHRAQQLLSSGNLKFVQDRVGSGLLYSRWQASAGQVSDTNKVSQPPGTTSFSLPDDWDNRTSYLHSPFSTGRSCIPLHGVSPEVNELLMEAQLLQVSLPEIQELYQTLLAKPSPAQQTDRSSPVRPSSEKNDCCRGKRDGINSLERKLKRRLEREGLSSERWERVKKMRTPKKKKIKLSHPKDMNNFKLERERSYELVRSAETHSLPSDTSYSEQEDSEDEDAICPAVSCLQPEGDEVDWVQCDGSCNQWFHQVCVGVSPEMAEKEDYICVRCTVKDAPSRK
# Test: Optimization screen for KDM5B Histone Demethylases FDH coupled qHTS against the LOPAC library (AID 1347166); further: 0% is about no effect
# Settings: KDM5B demethylation, FDH-coupled NADH fluorescence (FDH is formaldehyde dehydrogenase); series mostly up to 57.5 µM; activity, negative = inhibition: at the top concentration
# Procedure, shortened: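 KDM5BDeltaAP (200nM final) preincubated 10 min with compound, then 12.5uM H3K4Me3, 25uM a-ketoglutarate, ascorbate, Fe(II), NAD+ and FDH added; 50mM HEPES pH 7.5, 0.01% Tween-20. NADH fluorescence (340/450 nm) change over 30 min, room temperature.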
SMILES,"activity, negative = inhibition",outcome
CN1CCN(C2Cc3ccccc3Sc3ccc(Cl)cc32)CC1 (stereo not given),-12.4%,
CC(C(O)c1ccc(O)cc1)N1CCC(Cc2ccccc2)CC1 (stereo not given),-19.7%,
CC(=O)OCC(=O)[C@@]1(O)CC[C@H]2[C@@H]3CCC4=CC(=O)CC[C@]4(C)[C@H]3C(=O)C[C@@]21C,-3.64%,
CC[C@H]1CN2CCc3cc(OC)c(OC)cc3[C@@H]2C[C@@H]1C[C@H]1NCCc2cc(OC)c(OC)cc21,5.32%,
Nc1ncnc2c1ncn2[C@@H]1O[C@H](CO)[C@@H](O)[C@H]1O,-1.13%,
OCCN1CCN(CCCN2c3ccccc3Sc3ccc(Cl)cc32)CC1,-6.73%,
C[C@]12C[C@H](O)[C@H]3[C@@H](CCC4=CC(=O)CC[C@@]43C)[C@@H]1CC[C@@H]2C(=O)CO,-2.17%,
NC(=O)c1ncn([C@@H]2O[C@H](CO)[C@@H](O)[C@H]2O)n1,-2.36%,
CCN(CC)C(C)CN1c2ccccc2Sc2ccccc21 (stereo not given),-9.93%,
C#CCN(C)Cc1ccccc1,-25.4%,
CN(C)CCCN1c2ccccc2Sc2ccc(Cl)cc21,-8.01%,
N=c1c[n+](N2CCOCC2)[n-]o1,-8.33%,
CC(C)(C)c1onc(OCP(=O)(O)O)c1CC(N)C(=O)O (stereo not given),,inactive
CC1=C(/C=C/C(C)=C/C=C/C(C)=C/C(=O)O)C(C)(C)CCC1,-28.6%,
CN(C)CCCN1c2ccccc2CCc2ccccc21,-7.16%,
CC(CN1c2ccccc2Sc2ccccc21)N(C)C (stereo not given),-8.67%,
CNC(=O)Oc1ccc2c(c1)[C@]1(C)CCN(C)[C@@H]1N2C,-19.9%,
COCCOC(=O)C1=C(C)NC(C)=C(C(=O)OC/C=C/c2ccccc2)C1c1cccc([N+](=O)[O-])c1 (stereo not given),-13.7%,
Nc1cc(=O)[nH]c(N)n1,-5.32%,
CSc1ccc2c(c1)C(N1CCN(C)CC1)Cc1ccccc1S2 (stereo not given),-8.69%,
